# Reference: PubChem BioAssay AID651812 (National Center for Advancing Translational Sciences (NCATS), 2012)
# The whole screen tested about 2,100 compounds, of which about 650 (31%) were called active. Inconclusive results (about 16%) are left out. Some of the results follow. Unmarked numbers belong to inactive results. Calls come from the whole dose curve; as a rule, active = well fitted inhibition curve with a large enough effect; inconclusive = small, poorly fitted or top-dose-only effect; inactive = flat fitted curve, though single readings scatter.
# Experiment: qHTS for inhibitors of Vif-A3G interactions: Cherry picks; note: nearly all actives have a fitted effect of over 80% in size; for activity, negative = fluorescence increase: % of control where 0% means no effect
# Settings: HeLa A3G-eYFP + Vif (tagged APOBEC3G with the HIV-1 protein that degrades it), 24 h; Potency: eYFP fluorescence increase; series mostly up to 36.9 µM; activity, negative = fluorescence increase: at the top concentration
# In short: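 HeLa cells stably expressing A3G-eYFP and Vif, cultured overnight then exposed to compounds at several concentrations for 24 hours at 37 C, 5% CO2; cellular yellow fluorescence (488 nm ex, 500-530 nm em) imaged on Acumen, MG132 positive control.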
# Potency is the fitted concentration of half-maximal effect.
Structure (SMILES),Potency,"activity, negative = fluorescence increase"
CCOC(=O)C(C(=O)OCC)C(Nc1cccc(Br)c1)c1ccccc1 (centres undefined),,-2.02%
CN(C)S(=O)(=O)c1ccc(N2CCCC2)c(C(=O)N2CCN(S(=O)(=O)c3ccc(F)c(F)c3)CC2)c1,,-0.607%
CCOC(=O)c1c(C)sc(-c2c(-c3ccccc3)[nH]c3[nH]c(=O)[nH]c(=O)c23)c1O,7.31 µM (active),
Nc1c(C(=O)Nc2nc3ccccc3s2)sc2nc(-c3cccs3)ccc12,18.4 µM (active),
COc1ccc2nc(SCC(=O)Nc3ccc4sc(C)nc4c3)c(C#N)cc2c1,20.6 µM (active),
CCOc1cccc(-n2nnnc2-c2ccc(OC)cc2)c1,,-8.47%
CN1/C(=C\C=C(C#N)C#N)C(C)(C)c2ccccc21,20.6 µM (active),
Cc1ccc(/C=N/NC(=O)C2COc3ccccc3O2)s1 (centres undefined),,-6.59%
O=C(Nc1cc(Cl)ccc1-n1cncn1)c1ccc([N+](=O)[O-])s1,15.8 µM (active),
CCN(CC)c1ccc(/C=C/c2ccccn2)cc1,14.6 µM (active),
CN(C)C=Nc1c(Br)cc(Br)c2nonc12,9.2 µM (active),
CCN1CCN(c2c(/C=C3\SC(=S)N(Cc4ccco4)C3=O)c(C)c(C#N)c(=O)n2C)CC1,18.4 µM (active),
COc1cc(CNCCSc2nnnn2C)ccc1OCc1c(F)cccc1Cl,,-0.389% [at 46.1 µM]
CCN(CC)c1ccc2cc(-c3nc(-c4cc(OC)c(OC)c(OC)c4)no3)c(=O)oc2c1,0.58 µM (active),
CCOc1ccccc1NC(=O)Cn1nnc(C(=O)NCc2cccs2)c1N,,-20.3% [at 46.1 µM]
CC(C)c1ccc(C(=O)NCCCNC(=O)c2cnccn2)cc1,,-3.75%
CCOc1ccc(C(=O)Nc2cc(-c3nc4ccccc4[nH]3)ccc2Cl)cc1[N+](=O)[O-],,-0.225%
Cn1cc(/C=C2\SC(=O)N(c3ccccc3)C2=O)c2ccccc21,20.6 µM (active),
COc1ccccc1NS(=O)(=O)c1cc([N+](=O)[O-])ccc1N/N=C/c1c[nH]c2ccccc12,16.4 µM (active),
COc1ccc2c(c1)/C(=C\c1cccc(/C=C3/C(=O)Nc4ccc(OC)cc43)n1)C(=O)N2,,0.897%
COc1cccc(/C(O)=C/c2nc3ccc(C(=O)NCCc4ccc(Cl)cc4)cc3[nH]c2=O)c1,16.4 µM (active),
CCN(CC)c1ccc2cc(-c3nnc(-c4cccc(Cl)c4)o3)c(=O)oc2c1,1.3 µM (active),

Structure (SMILES),Potency,"activity, negative = fluorescence increase"
CCSc1nccc(-c2nn(-c3ccc(C)cc3)ccc2=O)n1,,-4.33%
O=C(/C=C/c1cccs1)NCc1ccc2c(c1)OCO2,,3.17% [at 46.1 µM]
O=C1OC(Nc2nc(-c3ccc(F)cc3)cs2)c2ccccc21 (centres undefined),,-9.25%
Cc1ccc2nc(/C(C#N)=C/c3ccc(-c4ccc(C(=O)OC(C)C)cc4)o3)[nH]c2c1,6.51 µM (active),
NNC(=O)c1oc2nc(-c3ccccc3)cc(-c3ccco3)c2c1N,20.6 µM (active),
CCn1c(O)c(/C=N/NC(=O)c2ccncc2)c(=O)n(CC)c1=S,,9.98% [at 46.1 µM]
O=C1C=C(Nc2ccc(Cl)cc2Cl)CC(c2ccco2)C1 (centres undefined),,-16.1%
Cc1ccc(C=Nc2ccccc2C(N)=O)s1,,-5.29%
CN(C)c1ccc(/C=C/c2cc[n+](C)cc2)cc1,15.8 µM (active),
Cc1ccc2[nH]c3c(c2c1)CCCC3NC(=O)CCl (centres undefined),,0.871%
Cc1cccc(N2CCN(C(=O)c3ccncc3)CC2)c1C,,-12%
CC1(C)Cc2nc3sc4c(SCC(=O)NCc5ccco5)ncnc4c3cc2CO1,,2.17%
COC(=O)c1sc(NC(=O)c2ccc([N+](=O)[O-])o2)c(C#N)c1C,,-13.6%
Cc1sc2ncn(CC(=O)NCc3ccccc3)c(=O)c2c1C,,-0.561%
O=C1CSC(=S)N1Cc1cccnc1,16.4 µM (active),
CC(=O)Nc1cccc(-c2ccnc3c2CC(C(=O)Nc2ccc4c(c2)OCO4)O3)c1 (centres undefined),,-7.38%
O=C(Nc1cc(F)cc(F)c1)c1ccc(NCCc2ccccc2)c([N+](=O)[O-])c1,14.6 µM (active),
COc1cccc(Sc2ccccc2/C=N/NC(N)=O)c1,,-2.6%
CCC1CC=CC2C1C(=O)N(Cc1ccccc1)C2c1ccoc1 (centres undefined),,-8.78% [at 46.1 µM]
CC[N+](C)(C(=O)O)/C(=C\c1ccccc1)c1ccnc2ccccc12 (centres undefined),18.4 µM (active),
COc1cccc(C(=O)Nc2ncc3c(n2)CC(c2ccc(OC)cc2OC)CC3=O)c1 (centres undefined),,-12.1%
COc1cc(C(=O)Nc2ccc(C)cc2)c2ccccc2n1,,-24.2%

Structure (SMILES),Potency,"activity, negative = fluorescence increase"
CN(C)c1ccc(/C=C2\SC(N3CCCCC3)=NC2=O)cc1,23.1 µM (active),
O=C(N/N=C/c1ccsc1)c1cc(-c2cccs2)nc2ccccc12,,-2.5%
COc1cc2ccccc2cc1C(=O)N/N=C/c1cccnc1,,-15.3%
O=c1c(O)c(-c2cccs2)oc2ccccc12,2.59 µM (active),
O=C(Cc1ccccc1)NCc1ccc(-n2cccc2)cc1,,-1.88%
Cc1[nH]c2ccccc2c1/C=C/C(=O)c1ccccc1,23.1 µM (active),
O=C1NC(c2ccc(Br)cc2)Nc2ccccc21 (centres undefined),,-8.49%
COc1cc(C(=O)Nc2ccc3ccccc3c2)cc(OC)c1OC,,-7.49%
CCc1ccc(NC(=O)c2sc3nc(C)c(C(=O)Nc4ccc(C)cc4C)c(-c4ccco4)c3c2N)cc1,23.1 µM (active),
COC(=O)c1nnn(-c2nonc2N)c1CN1CCc2ccccc21,,0.0341%
Cc1ccc2c(/C=C/c3c[nH]c4ccccc34)ccnc2c1C,3.26 µM (active),
Cc1nonc1NC(=O)CSc1nc2c(C)cccc2cc1C#N,18.4 µM (active),
Nc1ccc2nc(-c3ccccc3)c(-c3ccccc3)nc2c1,,-12.6%
CC(C)n1c(O)c(N=Nc2ccc(Cl)nn2)c2ccccc21,16.4 µM (active),
Nc1c(C(=O)N/N=C/c2ccccc2Cl)oc2nc(-c3ccccc3)cc(-c3ccco3)c12,5.8 µM (active),
CCN(CC)c1ccc(/C=C2\SC(N)=NC2=O)cc1,,-29.5%
Clc1ccsc1-c1csc(-c2cccnc2)n1,,-3.28%
Cc1cc(-c2nc(C)c(C(=O)NN)s2)no1,,-0.0599%
Cc1ccc(C)c(N2CCN(C(=O)c3cccn4c(=O)c5sccc5nc34)CC2)c1,,-13.2%
COc1ccccc1/C=C/C=N/NC(=O)c1cc(-c2ccc(C)o2)[nH]n1,,-6.92%
